Assay results as given in the supplement of paper PMC6555819.

Columns and labels:
Assay in all cases: PBM binding z-score (relative to random genomic background probes); higher = stronger binding; sequences stand for … in GC…GCGATTGACAGCGTAGAATGAAGG
[1] = tested on: FXR:RXRa (NR concentration 270 nM, RXRa partner concentration 90 nM)
Procedure, shortened: (§1)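 The probes on custom Agilent 4×180K protein-binding microarrays were double-stranded, with 34-nt variable regions bearing direct-repeat seeds, single-nucleotide variants, half-site ablations and random human genomic background sequences. Incubation lasted 1 h with ligand-free nuclear receptor dimers in PBS pH 7.4, 2% milk, 0.02% Triton X-100, 1 mM DTT, 0.2 mg/mL BSA and 0.4 mg/ml salmon testes DNA. Antibodies against each partner (one per run) detected bound dimers, and fluorescence scans were regression-normalized. Binding z-scores take the random background probes as reference.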

[2] = tested on: LXRa:RXRa (NR concentration 270 nM, RXRa partner concentration 90 nM)
Procedure, shortened: as §1

[3] = tested on: LXRa homodimer (NR concentration 270 nM)
Procedure, shortened: as §1

[4] = tested on: LXRb:RXRa (NR concentration 270 nM, RXRa partner concentration 90 nM)
Procedure, shortened: as §1

[5] = tested on: LXRb homodimer (NR concentration 270 nM)
Procedure, shortened: as §1

[6] = tested on: PPARa:RXRa (NR concentration 270 nM, RXRa partner concentration 90 nM)
Procedure, shortened: as §1

[7] = tested on: PPARg:RXRa (NR concentration 180 nM, RXRa partner concentration 90 nM)
Procedure, shortened: as §1

[8] = tested on: PPARg:RXRa 270nM:90nM, anti-RXR (NR concentration 270 nM, RXRa partner concentration 90 nM)
Procedure, shortened: as §1

[9] = tested on: PPARg:RXRa 30nM:10nM, anti-RXR (NR concentration 30 nM, RXRa partner concentration 10 nM)
Procedure, shortened: as §1

[10] = tested on: PPARg:RXRa 90nM:30nM, anti-RXR (NR concentration 90 nM, RXRa partner concentration 30 nM)
Procedure, shortened: as §1

[11] = tested on: PPARg:RXRa DBDmut IVT, anti-RXR (DBD mutation: RXRa K156A/R161A, NR concentration 270 nM, RXRa partner concentration 90 nM)
Procedure, shortened: as §1

[12] = tested on: PPARg:RXRa IVT, anti-PPARg (NR concentration 270 nM, RXRa partner concentration 90 nM)
Procedure, shortened: as §1

[13] = tested on: PPARg DBDmut:RXRa IVT, anti-PPARg (DBD mutation: PPARg1 K132A/R137A, NR concentration 270 nM, RXRa partner concentration 90 nM)
Procedure, shortened: as §1

[14] = tested on: PPARg DBDmut IVT, anti-PPARg (DBD mutation: PPARg1 K132A/R137A, NR concentration 270 nM)
Procedure, shortened: as §1

[15] = tested on: PPARg homodimer (NR concentration 180 nM)
Procedure, shortened: as §1

[16] = tested on: PXR:RXRa (NR concentration 270 nM, RXRa partner concentration 90 nM)
Procedure, shortened: as §1

[17] = tested on: PXR homodimer (NR concentration 270 nM)
Procedure, shortened: as §1

[18] = tested on: RARa:RXR (NR concentration 270 nM, RXRa partner concentration 90 nM)
Procedure, shortened: as §1

[19] = tested on: RARa homodimer (NR concentration 270 nM)
Procedure, shortened: as §1

[20] = tested on: RARb:RXRa (NR concentration 270 nM, RXRa partner concentration 90 nM)
Procedure, shortened: as §1

| Sequence | PBM binding z-score [1] | PBM binding z-score [2] | PBM binding z-score [3] | PBM binding z-score [4] | PBM binding z-score [5] | PBM binding z-score [6] | PBM binding z-score [7] | PBM binding z-score [8] | PBM binding z-score [9] | PBM binding z-score [10] | PBM binding z-score [11] | PBM binding z-score [12] | PBM binding z-score [13] | PBM binding z-score [14] | PBM binding z-score [15] | PBM binding z-score [16] | PBM binding z-score [17] | PBM binding z-score [18] | PBM binding z-score [19] | PBM binding z-score [20] |
| --- | --- | --- | --- | --- | --- | --- | --- | --- | --- | --- | --- | --- | --- | --- | --- | --- | --- | --- | --- | --- |
| TCGAGTAGGTTACCAATGGGGCATTCCGCTTTCT | 0.135 | 1.46 | -0.855 | 0.838 | -1.11 | 1.01 | -0.123 | 1.1 | 1.11 | 0.974 | 3.12 | 2.43 | -0.775 | -0.0752 | -0.326 | -0.00662 | -1.08 | 0.186 | -1.04 | 0.81 |
| ATCGAAAGGTCGAAGGTGAGTTTACCCACCCGAA | 4.75 | 3.73 | 0.479 | 2.89 | 0.226 | 4.78 | 4.38 | 4.6 | 2.08 | 3.81 | 0.357 | 2.21 | 0.513 | 0.511 | 1.48 | 4.03 | 1.02 | 4.05 | 0.0951 | 3.85 |
| CGTAGTTGGTCAAGGTCACACACGCTATAGGTAC | 4.12 | 3.72 | 1.39 | 3.6 | 0.592 | 4.13 | 3.4 | 3.54 | 1.47 | 2.64 | 1.92 | 3.93 | 0.825 | 0.313 | 2.32 | 4.02 | 1.11 | 4.18 | 1.01 | 4.18 |
| CCTGCTAGGTCAATGGTGAGCTAAAGCAGCTCGC | 2.56 | 1.58 | -0.54 | 0.808 | -0.0982 | 2.57 | 2.46 | 2.99 | 1.2 | 2.5 | 4.2 | 3.22 | -0.736 | -0.744 | 0.822 | 0.37 | -0.961 | 1.09 | -0.333 | 3.51 |
| CTTACTGGGCCATTCAGAGGTCATTGATCATATG | 3.23 | 4.72 | 6.7 | 4.11 | 0.985 | 4.48 | 4.03 | 4.43 | 2.21 | 3.71 | 6.81 | 6.21 | 0.768 | 1.22 | 2.09 | 4.88 | 2.99 | 4.16 | 0.436 | 3.23 |
| CATACAGGGGCAGCTAGGCCAGAGTAGGGACGGC | -0.362 | -0.459 | -0.661 | -0.557 | -0.608 | -0.483 | 0.23 | -0.457 | -0.311 | -0.744 | -0.41 | 0.399 | -0.422 | -0.72 | -0.555 | -0.802 | -0.878 | -0.828 | 0.188 | 1.17 |
| TCTCGTAGATCAGCAGGTTAAGAAAGCTGGCCAA | -0.53 | -0.117 | -0.522 | 0.0597 | -1.13 | 0.428 | -0.691 | 1.22 | 2.41 | 2.08 | 1.33 | -0.478 | -0.653 | -0.513 | -0.593 | -0.00394 | -0.361 | 0.521 | -0.998 | -0.0596 |
| CCTTACTGGTCAAGGTTATAGCACGGGTGGTACG | 0.733 | 0.968 | 0.49 | 0.767 | 0.339 | 1.43 | 0.792 | 1.03 | 0.301 | 0.959 | 0.149 | 0.857 | 0.06 | 0.0641 | 1.25 | 1.12 | 0.519 | 1.01 | 0.942 | 2.02 |
| CCAGACAGGTGAAAGGTAACGCAGTCTGGTACGC | 0.748 | 0.83 | -0.423 | 0.898 | -0.326 | 3.57 | 5.87 | 6.19 | 4.19 | 6.4 | 2.46 | 3.24 | -0.31 | 0.017 | 1.67 | 0.869 | -0.124 | 2.01 | 0.457 | 1.47 |
| TCATATAGGTAATACAGGGGAAAGTCGGCATCTA | 1.29 | 1.31 | 0.263 | 1.21 | 0.513 | 1.55 | 1.01 | 2.49 | 4.47 | 3.25 | 4.42 | 2.56 | 1.36 | 0.581 | 0.957 | 0.783 | 0.581 | 1.08 | 0.911 | 0.566 |
| TAGCCTAGGTCATGGGCCGGTATACCACGCGAAC | 4.76 | 3.42 | 0.261 | 2.72 | 0.0172 | 4.23 | 3.35 | 3.56 | 0.856 | 2.46 | 1.46 | 3.44 | -0.00724 | -0.404 | 1.23 | 1.8 | -0.488 | 2.94 | -0.0532 | 3.9 |
| TCGAGTAGGTTACCAATGGGGCAGTCAGCTTTCT | 0.254 | 0.465 | -0.934 | 0.266 | -0.413 | 1.05 | 0.211 | 1.04 | 1.06 | 0.984 | 3.11 | 2.43 | -0.721 | -1.01 | -0.432 | -0.103 | -1.34 | 0.0626 | -1.21 | 0.908 |
| CCAGACAGGTGGAAGGTAACTCAGTCTGGTACGC | -0.299 | -0.335 | -0.385 | -0.402 | -0.752 | 0.13 | 0.719 | 1.5 | -0.203 | 0.663 | -0.367 | -0.196 | -1.35 | -1.42 | 0.35 | -0.242 | -0.0179 | -0.223 | 0.246 | -0.313 |
| CTCGAAAGGTCGTGCTGAGGTGAGTATACCAAAC | 4.89 | 3.82 | 0.000478 | 3.31 | -0.153 | 4.82 | 2.58 | 3.85 | 1.23 | 2.67 | 0.827 | 1.96 | 0.22 | 0.0024 | 1.84 | 3.61 | 0.222 | 4.16 | -0.373 | 3.93 |
